We go through 37 compounds from the supplement of paper PMC9694430.

The subject of the first test is LOC_OS01G60330-cb001. Put plainly: thermal shift delta Tm vs DMSO control; higher = stronger stabilization (binding). Particulars: 12.5 µM; protein concentration 2 µM. The method, boiled down: (§1)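 Purified, E. coli-expressed rice kinase domain constructs were tested by differential scanning fluorimetry in 96-well plates: 19.5 μl of 2 μM kinase in 100 mM potassium phosphate pH 7.5, 150 mM NaCl, 10% glycerol, 5 × SYPRO Orange, plus compound in DMSO. Fluorescence was read from 25°C to 95°C at 0.05°C/s. Melting temperatures came from Boltzmann fits, and the shift is the triplicate mean relative to protein with DMSO alone.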
Turning to `O=C1NC(=O)C(=Cc2ccc(-c3ccc(F)cc3)o2)S1` (stereo in doubt), the “thermal shift delta Tm” value turned out to be 0.21 °C.

Consider `CONC(=O)c1ccccc1Nc1cc(Nc2cc(C)nn2C(C)C)ncc1Cl`, for which the “thermal shift delta Tm” value was determined as 0.07 °C.

Consider `O=C(O)c1ccc2c3c1cccc3c(=O)n1c3ccccc3nc21`, for which the “thermal shift delta Tm” value came out at 3.73 °C.

Consider `OC1CCC(Oc2cccc3cnc(Nc4ccc5nc[nH]c5c4)nc23)CC1` (centres undefined), for which the “thermal shift delta Tm” value turned out to be 13.9 °C.

As to `CN1CCN(Cc2ccc(-c3cnc4[nH]cc(-c5ccc6[nH]ccc6c5)c4c3)cc2)CC1`, the “thermal shift delta Tm” value stood at 5.96 °C.

`Cc1cc(N2CCOCC2)cc2[nH]c(-c3c(NC[C@@H](O)c4cccc(Cl)c4)cc[nH]c3=O)nc12`: the “thermal shift delta Tm” value turned out to be 6.82 °C.

Turning to `S=C(NCc1ccc2c(c1)OCO2)N1CCN(c2ncnc3c2oc2ccccc23)CC1` [Amuvatinib (MP-470)], the “thermal shift delta Tm” value is 1.4 °C.

Consider `COc1cc2c(N3CCN(C(=O)Nc4ccc(OC(C)C)cc4)CC3)ncnc2cc1OCCCN1CCCCC1` [Tandutinib (MLN518)], for which the “thermal shift delta Tm” value worked out at 0.04 °C.

Turning to `COc1cc(-c2cc(-c3ccc(N4CCNCC4)cc3)cnc2C)cc(OC)c1OC`, the “thermal shift delta Tm” value turned out to be 1.13 °C.

With `O=C(Nc1ccc(OC(F)(F)F)cc1)c1sccc1NCc1ccnc2ccccc12`, the “thermal shift delta Tm” value amounted to 2.48 °C.

On to `Cc1nc2ccc(-n3ncc(C(=O)c4cc5ccccc5[nH]4)c3N)cc2[nH]1`, for which the “thermal shift delta Tm” value was found to be 2.34 °C.

As for `CC(C)n1ncnc1-c1cn2c(n1)-c1ccc(O[C@@H](C)C(N)=O)cc1OCC2`, the “thermal shift delta Tm” value turned out to be 0.84 °C.

Consider `O=C(O)[C@]1(Cc2cccc(Nc3nccs3)n2)CC[C@@H](Oc2cccc(Cl)c2F)CC1`, for which the “thermal shift delta Tm” value is 1.72 °C.

In the case of `O=C(O)CCC(=O)Nc1ccc(Br)cn1` [Bikinin], the “thermal shift delta Tm” value is 0.91 °C.

Regarding `CCOc1cc2ncc(C#N)c(Nc3ccc(OCc4ccccn4)c(Cl)c3)c2cc1NC(=O)/C=C/CN(C)C` [Neratinib (HKI-272)], the “thermal shift delta Tm” value is 0.66 °C.

As to `O=C(Nc1cccc(C(F)(F)F)c1)c1cccc2cc(Oc3cc(CO)ncn3)ccc12`, the “thermal shift delta Tm” value stood at 0.76 °C.

With `CC1(C)C=Cc2c(ccc3c2OC[C@@H](c2ccc(O)cc2O)C3)O1` [Glabridin], the “thermal shift delta Tm” value was determined as 2.93 °C.

Take `COc1ccccc1-c1cc(Nc2cccc(CS(N)(=O)=O)c2)ncn1`: the “thermal shift delta Tm” value was determined as 0.45 °C.

Take `Cc1ccc(C(=O)Nc2ccc(Oc3cc4cnn(C)c4cc3-c3cn[nH]c3)c(F)c2)c(=O)n1-c1ccc(F)cc1`: the “thermal shift delta Tm” value was 1.94 °C.

Regarding `CCS(=O)(=O)c1cccc(-c2cc(C(=O)NC3CCN(C)CC3)c(C)c3[nH]c4ncc(C)cc4c23)c1`, the “thermal shift delta Tm” value turned out to be 3.88 °C.

Turning to `CCc1cncnc1N1CCN(Cc2nc3ccc(C(F)(F)F)cc3[nH]2)CC1`, the “thermal shift delta Tm” value turned out to be 0.04 °C.

With `Cc1ccc(NC(=O)c2ccc(CN3CCN(C)CC3)cc2)cc1Nc1nccc(-c2cccnc2)n1` [Imatinib (STI571)], the “thermal shift delta Tm” value is 0.71 °C.

Turning to `CCn1c(=O)c(-c2ccc(Cl)cc2Cl)cc2cnc(Nc3ccc(N4CCNCC4)c(F)c3)nc21`, the “thermal shift delta Tm” value worked out at 0.13 °C.

For `COc1cc(N2CCN(C)CC2)ccc1Nc1ncc2c(n1)N(C)c1ccccc1C(=O)N2`, the “thermal shift delta Tm” value worked out at 0.79 °C.

With `CCn1c(-c2nonc2N)nc2cnc(Oc3cccc(NC(=O)c4ccc(OCCN5CCOCC5)cc4)c3)cc21`, the “thermal shift delta Tm” value worked out at 1.01 °C.

Regarding `O=C1Cc2c([nH]c3ccc(Br)cc23)-c2ccccc2N1` [Kenpaullone], the “thermal shift delta Tm” value came to 2.91 °C.

Turning to `COC(=O)Nc1ccc(-c2nc(N3CCOCC3)c3cnn(C4CCN(C(=O)OC)CC4)c3n2)cc1`, the “thermal shift delta Tm” value is 0.77 °C.

As to `Nc1ncc(-c2ccnc(Nc3ccncc3)n2)c(CC2CC2)n1`, the “thermal shift delta Tm” value was 1.45 °C.

Turning to `C=CC(=O)Nc1ccc2ncnc(Nc3cccc(Br)c3)c2c1`, the “thermal shift delta Tm” value was 0.41 °C.

As for `COc1nccc(-c2c(-c3ccc(F)cc3)ncn2C2CCC(O)CC2)n1` (centres undefined), the “thermal shift delta Tm” value was determined as 1.05 °C.

`CC(C)Nc1cc(-c2c[nH]c(C(=O)N[C@H](CO)c3cccc(Cl)c3)c2)c(Cl)cn1`: the “thermal shift delta Tm” value stood at 1.73 °C.

Turning to `CN1CCN(Cc2ccc(NC(=O)Nc3ccc(Oc4ccnc(N)n4)cc3)cc2C(F)(F)F)CC1`, the “thermal shift delta Tm” value is 0.73 °C.

Regarding `O=C(NCCO)c1cccc(-c2cc(Nc3ccc(OC(F)(F)F)cc3)ncn2)c1`, the “thermal shift delta Tm” value came out at 0.68 °C.

As for `CC(C)(O)CNc1ncc(-c2ccnc(Nc3ccnc(Cl)c3)n2)c(CC2CC2)n1`, the “thermal shift delta Tm” value is 1.94 °C.

With `O=C1NC(=O)C(c2ccccc2[N+](=O)[O-])=C1Nc1ccc(O)c(Cl)c1`, the “thermal shift delta Tm” value came out at 0.17 °C.

For `CCOc1cc(N2CCC(O)CC2)ccc1Nc1ncc2c(n1)N(C)c1ccccc1C(=O)N2C`, the “thermal shift delta Tm” value turned out to be 0.82 °C.

In the case of `COc1ccc(-c2ccc3ncc4c(c3c2)n(-c2ccc(N3CCNCC3)c(C(F)(F)F)c2)c(=O)n4C)cn1`, the “thermal shift delta Tm” value was found to be 0.66 °C.

The next test relates to LOC_OS01G60700-cb002. Described as above. The following applies: 12.5 µM; protein concentration 2 µM. The method, boiled down: as §1
In the case of `O=C1NC(=O)C(=Cc2ccc(-c3ccc(F)cc3)o2)S1` (stereo in doubt), the “thermal shift delta Tm” value worked out at 0.92 °C.

With `CONC(=O)c1ccccc1Nc1cc(Nc2cc(C)nn2C(C)C)ncc1Cl`, the “thermal shift delta Tm” value turned out to be 0.19 °C.

As for `O=C(O)c1ccc2c3c1cccc3c(=O)n1c3ccccc3nc21`, the “thermal shift delta Tm” value amounted to 1 °C.

For the compound `OC1CCC(Oc2cccc3cnc(Nc4ccc5nc[nH]c5c4)nc23)CC1` (centres undefined), the “thermal shift delta Tm” value was -0.02 °C.

Consider `CN1CCN(Cc2ccc(-c3cnc4[nH]cc(-c5ccc6[nH]ccc6c5)c4c3)cc2)CC1`, for which the “thermal shift delta Tm” value was found to be 2.47 °C.

Regarding `Cc1cc(N2CCOCC2)cc2[nH]c(-c3c(NC[C@@H](O)c4cccc(Cl)c4)cc[nH]c3=O)nc12`, the “thermal shift delta Tm” value was -0.31 °C.

With `S=C(NCc1ccc2c(c1)OCO2)N1CCN(c2ncnc3c2oc2ccccc23)CC1` [Amuvatinib (MP-470)], the “thermal shift delta Tm” value was determined as 1.01 °C.

For the compound `COc1cc2c(N3CCN(C(=O)Nc4ccc(OC(C)C)cc4)CC3)ncnc2cc1OCCCN1CCCCC1` [Tandutinib (MLN518)], the “thermal shift delta Tm” value amounted to 0.63 °C.

On to `COc1cc(-c2cc(-c3ccc(N4CCNCC4)cc3)cnc2C)cc(OC)c1OC`, for which the “thermal shift delta Tm” value is 0.16 °C.

On to `O=C(Nc1ccc(OC(F)(F)F)cc1)c1sccc1NCc1ccnc2ccccc12`, for which the “thermal shift delta Tm” value came out at 0.05 °C.

On to `Cc1nc2ccc(-n3ncc(C(=O)c4cc5ccccc5[nH]4)c3N)cc2[nH]1`, for which the “thermal shift delta Tm” value was -0.42 °C.

`CC(C)n1ncnc1-c1cn2c(n1)-c1ccc(O[C@@H](C)C(N)=O)cc1OCC2`: the “thermal shift delta Tm” value is 1.39 °C.

Consider `O=C(O)[C@]1(Cc2cccc(Nc3nccs3)n2)CC[C@@H](Oc2cccc(Cl)c2F)CC1`, for which the “thermal shift delta Tm” value was -1.18 °C.

Regarding `O=C(O)CCC(=O)Nc1ccc(Br)cn1` [Bikinin], the “thermal shift delta Tm” value came to 0.53 °C.

Regarding `CCOc1cc2ncc(C#N)c(Nc3ccc(OCc4ccccn4)c(Cl)c3)c2cc1NC(=O)/C=C/CN(C)C` [Neratinib (HKI-272)], the “thermal shift delta Tm” value was determined as 1.67 °C.

With `O=C(Nc1cccc(C(F)(F)F)c1)c1cccc2cc(Oc3cc(CO)ncn3)ccc12`, the “thermal shift delta Tm” value came to 1.22 °C.

Take `CC1(C)C=Cc2c(ccc3c2OC[C@@H](c2ccc(O)cc2O)C3)O1` [Glabridin]: the “thermal shift delta Tm” value is -0.87 °C.

Consider `COc1ccccc1-c1cc(Nc2cccc(CS(N)(=O)=O)c2)ncn1`, for which the “thermal shift delta Tm” value is 1.21 °C.

On to `Cc1ccc(C(=O)Nc2ccc(Oc3cc4cnn(C)c4cc3-c3cn[nH]c3)c(F)c2)c(=O)n1-c1ccc(F)cc1`, for which the “thermal shift delta Tm” value is 1.29 °C.

Take `CCS(=O)(=O)c1cccc(-c2cc(C(=O)NC3CCN(C)CC3)c(C)c3[nH]c4ncc(C)cc4c23)c1`: the “thermal shift delta Tm” value amounted to 0.41 °C.

Turning to `CCc1cncnc1N1CCN(Cc2nc3ccc(C(F)(F)F)cc3[nH]2)CC1`, the “thermal shift delta Tm” value worked out at 0.72 °C.

For the compound `Cc1ccc(NC(=O)c2ccc(CN3CCN(C)CC3)cc2)cc1Nc1nccc(-c2cccnc2)n1` [Imatinib (STI571)], the “thermal shift delta Tm” value was found to be 0.95 °C.

On to `CCn1c(=O)c(-c2ccc(Cl)cc2Cl)cc2cnc(Nc3ccc(N4CCNCC4)c(F)c3)nc21`, for which the “thermal shift delta Tm” value was determined as 1.12 °C.

In the case of `COc1cc(N2CCN(C)CC2)ccc1Nc1ncc2c(n1)N(C)c1ccccc1C(=O)N2`, the “thermal shift delta Tm” value came to 1.11 °C.

Regarding `CCn1c(-c2nonc2N)nc2cnc(Oc3cccc(NC(=O)c4ccc(OCCN5CCOCC5)cc4)c3)cc21`, the “thermal shift delta Tm” value turned out to be 1.61 °C.

As to `O=C1Cc2c([nH]c3ccc(Br)cc23)-c2ccccc2N1` [Kenpaullone], the “thermal shift delta Tm” value stood at 0.89 °C.

For the compound `COC(=O)Nc1ccc(-c2nc(N3CCOCC3)c3cnn(C4CCN(C(=O)OC)CC4)c3n2)cc1`, the “thermal shift delta Tm” value turned out to be 0.54 °C.

`Nc1ncc(-c2ccnc(Nc3ccncc3)n2)c(CC2CC2)n1`: the “thermal shift delta Tm” value was determined as 1.53 °C.

As to `C=CC(=O)Nc1ccc2ncnc(Nc3cccc(Br)c3)c2c1`, the “thermal shift delta Tm” value was 0.96 °C.

As for `COc1nccc(-c2c(-c3ccc(F)cc3)ncn2C2CCC(O)CC2)n1` (centres undefined), the “thermal shift delta Tm” value amounted to 0.84 °C.

As for `CC(C)Nc1cc(-c2c[nH]c(C(=O)N[C@H](CO)c3cccc(Cl)c3)c2)c(Cl)cn1`, the “thermal shift delta Tm” value came to 1.28 °C.

For `CN1CCN(Cc2ccc(NC(=O)Nc3ccc(Oc4ccnc(N)n4)cc3)cc2C(F)(F)F)CC1`, the “thermal shift delta Tm” value stood at 1.34 °C.

Turning to `O=C(NCCO)c1cccc(-c2cc(Nc3ccc(OC(F)(F)F)cc3)ncn2)c1`, the “thermal shift delta Tm” value was found to be 0.09 °C.

With `CC(C)(O)CNc1ncc(-c2ccnc(Nc3ccnc(Cl)c3)n2)c(CC2CC2)n1`, the “thermal shift delta Tm” value was found to be 0.32 °C.

For `O=C1NC(=O)C(c2ccccc2[N+](=O)[O-])=C1Nc1ccc(O)c(Cl)c1`, the “thermal shift delta Tm” value came out at 1.88 °C.

Take `CCOc1cc(N2CCC(O)CC2)ccc1Nc1ncc2c(n1)N(C)c1ccccc1C(=O)N2C`: the “thermal shift delta Tm” value came out at 1.24 °C.

As to `COc1ccc(-c2ccc3ncc4c(c3c2)n(-c2ccc(N3CCNCC3)c(C(F)(F)F)c2)c(=O)n4C)cn1`, the “thermal shift delta Tm” value stood at 0.68 °C.
